# Laboratory results reported in article PMC4336329 (PLoS ONE, 2015).
# Hit rate of the full screen: of about 310,000 compounds, about 14,000 (4.5%) showed an effect of 50% or more. The effect is printed as a negative number. What follows is part of a selection rich in strong results, with near analogues and random picks from the rest.
# Molecular target: human ether-à-go-go-related gene (hERG) potassium channel (human, UniProt Q12809)
# Assay: primary screen, population patch clamp on CHO cells stably expressing hERG; higher = less effect of the substance
# 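Further: peak tail current of the secondary pulse compared with the same well before compound.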
# human ether-à-go-go-related gene (hERG) potassium channel, sequence (Q12809 whole entry, looked up): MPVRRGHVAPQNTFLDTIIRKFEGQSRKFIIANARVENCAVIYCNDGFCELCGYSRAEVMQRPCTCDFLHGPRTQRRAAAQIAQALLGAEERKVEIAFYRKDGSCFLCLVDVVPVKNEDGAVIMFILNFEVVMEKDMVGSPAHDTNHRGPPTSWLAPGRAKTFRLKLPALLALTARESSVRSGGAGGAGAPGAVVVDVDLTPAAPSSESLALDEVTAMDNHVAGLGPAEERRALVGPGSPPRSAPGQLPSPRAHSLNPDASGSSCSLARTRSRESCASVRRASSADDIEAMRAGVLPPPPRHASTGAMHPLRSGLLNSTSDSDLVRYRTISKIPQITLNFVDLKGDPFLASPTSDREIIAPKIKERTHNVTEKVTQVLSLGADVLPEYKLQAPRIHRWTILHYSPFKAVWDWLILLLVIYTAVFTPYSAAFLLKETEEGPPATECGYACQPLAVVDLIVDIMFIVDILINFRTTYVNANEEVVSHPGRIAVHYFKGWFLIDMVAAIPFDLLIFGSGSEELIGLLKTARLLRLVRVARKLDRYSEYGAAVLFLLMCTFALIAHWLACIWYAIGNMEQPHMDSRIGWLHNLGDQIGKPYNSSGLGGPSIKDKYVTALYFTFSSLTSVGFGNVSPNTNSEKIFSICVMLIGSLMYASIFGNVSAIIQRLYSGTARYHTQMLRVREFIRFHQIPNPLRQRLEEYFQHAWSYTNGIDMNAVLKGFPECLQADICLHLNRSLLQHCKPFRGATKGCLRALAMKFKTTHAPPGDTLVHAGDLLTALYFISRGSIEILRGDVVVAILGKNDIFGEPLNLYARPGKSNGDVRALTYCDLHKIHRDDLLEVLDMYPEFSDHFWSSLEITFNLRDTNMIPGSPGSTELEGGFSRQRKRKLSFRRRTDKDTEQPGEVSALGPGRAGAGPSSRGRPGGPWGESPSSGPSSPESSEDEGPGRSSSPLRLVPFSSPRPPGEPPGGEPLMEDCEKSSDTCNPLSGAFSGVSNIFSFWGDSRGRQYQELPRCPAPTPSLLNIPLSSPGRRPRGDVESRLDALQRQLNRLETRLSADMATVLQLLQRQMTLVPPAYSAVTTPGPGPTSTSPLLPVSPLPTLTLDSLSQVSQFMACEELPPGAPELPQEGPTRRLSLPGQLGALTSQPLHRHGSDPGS
row,Compound,"hERG current change (%, negative = inhibition) at 10uM"
1,Cc1ccccc1Cn1c(CN2CCc3ccccc3C2)nc2c1c(=O)n(C)c(=O)n2C,-15.9%
2,Cc1cc(C)nc(-n2nc(C)cc2NC(=O)c2ccc(F)cc2F)n1,-0.0513%
3,C=CCn1c(SCC(=O)N2CC(=O)Nc3ccccc32)nc2scc(-c3ccccc3)c2c1=O,-1.72%
4,COc1ccc(C2=Nn3c(nnc3-c3ccco3)SC2)cc1OC,-54.1%
5,Cc1ccc(C(=O)N2CCC(C)CC2)cc1C,8.09%
6,COc1ccc(C(=O)C2CCCN(C(=O)c3ccc(F)cc3)C2)cc1OC (stereo not shown),-3.95%
7,Clc1ncc(CN2CCN(Cc3ccccc3)CC2)s1,-4.52%
8,O=C(O)C(F)(F)F.O=C1C(Cc2ccccc2)Nc2ncnc(N3CCN(c4ccccc4)CC3)c2N1Cc1ccc(Cl)cc1 (stereo not shown),0.92%
9,COc1ccc(OCC(O)CNCCNc2nccc(C(F)(F)F)n2)cc1 (stereo not shown),-23.3%
10,CCC1C(=O)N=C(SCC(=O)Nc2ccc(C)cc2)N(c2ccccc2)C1=O (stereo not shown),19.4%
11,CN(C)C1=NC[C@H](Cc2ccccc2)N1CCc1cccc(F)c1,-64.1%
12,CC(=O)N1N=C(c2cccs2)CC1c1cccc([N+](=O)[O-])c1 (stereo not shown),-51.6%
13,CCc1c(C)nc(SCC(=O)Nc2cccc(Br)c2)[nH]c1=O,16.3%
14,CCN(CC)C(=O)CCc1nnc(CCc2c[nH]c3ccccc23)o1,6.93%
15,CCOC(=O)CCSc1nc2c(c(C(F)(F)F)c1C#N)CCC2,3.58%
16,Cc1ccc(CN(C)Cc2cc(=O)oc3cc(C)c(Cl)cc23)cc1,14.9%
17,Cc1occc1-c1nnc(SCC(=O)N2CCN(c3ccc(F)cc3)CC2)n1C,-58.5%
18,COc1ccccc1CNCC(O)(c1ccc(F)cc1)c1ccc(F)cc1,-68%
19,COc1cc(OC)cc(C(=O)Oc2c(CN3CCOCC3)cc(Cl)c3cccnc23)c1,-15.5%
20,O=C1C(=Cc2ccco2)C(=O)c2ccccc21,8.17%
21,O=C(c1ccc(S(=O)(=O)N2CCOCC2)cc1)N(Cc1ccco1)Cc1cccs1,-44.5%
22,Cn1c(SCCc2ccc([N+](=O)[O-])cc2)nccc1=O,-59.9%

row,Compound,"hERG current change (%, negative = inhibition) at 10uM"
1,Cc1c(Cl)c([N+](=O)[O-])nn1CC(=O)N1CCc2ccccc2C1,1.08%
2,COC(=O)COc1ccc(S(=O)(=O)N2CCN(c3ccccc3F)CC2)cc1,-3.27%
3,CC(=O)Nc1ccc2c(c1)OCCOCCOc1cc(NC(C)=O)ccc1OCCO2,-4.52%
4,O=C(O)c1ccc(/C=C2\SC(=S)N(NC(=O)c3ccccc3[N+](=O)[O-])C2=O)cc1,12.4%
5,N=c1c(C(=O)NCC2CCCO2)cc2c(=O)n3ccccc3nc2n1Cc1cccnc1 (stereo not shown),-72.9%
6,C/C(=N/NC(=O)c1ccc(Br)o1)C(C)C,-1.43%
7,C=CCOC(=O)C1=C[C@H](c2ccc(C(F)(F)F)cc2)[C@@H](CCCO)[C@H](OCC)O1,-16.3%
8,COc1ccc(CCN(C)C2CCCN(S(=O)(=O)c3ccccc3F)C2)cc1OC (stereo not shown),-64.3%
9,Cn1c(=O)c2c(nc(SCC(=O)NCC3CCCO3)n2C)n(C)c1=O (stereo not shown),2.28%
10,C[C@H]1COc2c(N3CCN(C)CC3)c(F)cc3c(=O)c(C(=O)O)cn1c23,11.2%
11,COc1ccc(NC(=O)C2C(=O)N(C)C3(C)CC2c2ccccc2O3)cc1 (stereo not shown),-13.5%
12,COC1CCCN(Cc2c(C(=O)N3CCc4ccccc4C3)nc3ccc(Cl)cn23)C1 (stereo not shown),-35.9%
13,COc1ccc(CCNC(=O)c2c(N)n(CCN3CCOCC3)c3nc4ccccc4nc23)cc1,-0.58%
14,COCc1ccc([C@@H]2C[C@H]3CN(Cc4cccc(Cl)c4)C(=O)[C@]34CCCN24)o1,-31%
15,Cc1cccc(COc2coc(CN3CCN(C(=O)c4ccco4)CC3)cc2=O)c1,-50.7%
16,Cc1ccc2c(C)nc(Nc3ncc4c(n3)CCCC4=O)nc2c1,-12.4%
17,COC(=O)C1=C(C)N(Cc2ccccc2)C(=O)N[C@H]1c1ccco1,5.95%
18,Cc1ccc(OCc2cc(C(=O)NC(C)Cc3cnccn3)no2)cc1C (stereo not shown),0.149%
19,O=C(C1CCC(CNS(=O)(=O)c2cccc3nsnc23)CC1)N1CC=C(c2ccccc2)CC1 (stereo not shown),-10.3%
20,CNc1oc(C)nc1S(=O)(=O)c1ccc(C)cc1,10.6%
21,CCNC(=S)N(CCc1c(C)[nH]c2ccc(F)cc12)Cc1cccnc1,-26.5%
22,Clc1cncc(Cl)c1N/N=C/c1ccccc1,-1.37%

row,Compound,"hERG current change (%, negative = inhibition) at 10uM"
1,CC(C)(C)CN1CCN(Cc2c[nH]c3ccccc23)CC1CCO (stereo not shown),15.5%
2,Cc1cc(NC(=O)COC(=O)C2CCCN2C(=O)c2cccs2)no1 (stereo not shown),-4.36%
3,Nc1nonc1C(=O)OCC(=O)c1ccc(Cl)cc1,4.6%
4,COC(CNC(=O)CNC(=S)N(CCCN1CCOCC1)Cc1cccs1)OC,6.42%
5,CC(=O)Nc1ccc(Oc2cc(C#N)c(C#N)cc2N2CCOCC2)cc1,-16.9%
6,CCOC(=O)C1(Cc2ccccc2)CCN(Cc2cccc(OC)c2O)CC1,-69.6%
7,Cc1ccc(-c2nc(CN3CCCC(C(=O)N4CCOCC4)C3)c(C)o2)cc1 (stereo not shown),-37.5%
8,O=C(c1cccs1)N1CCN(c2nnc(-c3ccccc3)c3ccccc23)CC1,-76.5%
9,CN(C)c1ccc(/C=C(/NC(=O)c2ccccc2)C(=O)NCCCn2ccnc2)cc1,0.277%
10,COc1ccc(CN2CCN(Cc3ccccc3)CC2)c(OC)c1,-69.9%
11,C/C(=N\NC(=O)c1nn(C)c(C)c1Br)c1cccc(NC(=O)c2ccoc2C)c1,-23.2%
12,CCOC(=O)CN(C(=O)Cn1nnc(-c2ccc(C)cc2)n1)C(CC)C(=O)NC1CCCC1 (stereo not shown),-8.67%
13,CC(C)[C@H](CN(N=O)[C@@H](Cc1ccccc1)CN(C)N=O)N(CCc1ccccc1)N=O.[Na+],-0.676%
14,CC(=O)/C(=N\Nc1ccc(C)cc1)Sc1nncn1C,-12.8%
15,Oc1ccccc1N1CCN(c2ncnc3scc(-c4ccccc4)c23)CC1,4.04%
16,Fc1ccc2nc3c(nc2c1)CCCC3,15.3%
17,NC(=S)N/N=C/c1c[nH]c2ccc(OCc3ccccc3)cc12,6.65%
18,COc1ccc(-c2noc3c2-c2nc(-c4ccc(Cl)cc4)sc2CC3)cc1,9.5%
19,Nn1c(SCC(=O)Nc2ccc(S(N)(=O)=O)cc2)nnc1C(F)(F)F,0.037%
20,Cc1cccc(NC(=O)CN(c2ccc(C(C)C)cc2)S(=O)(=O)c2c(C)nn(C)c2C)n1,-12.2%
21,O=C(c1cc(COc2cccc(C(F)(F)F)c2)on1)N1CCC(Oc2cccnc2)CC1,-64.1%
22,O=C(NCc1ccccn1)c1cc(-c2ccncc2)nc2ccccc12,-25.6%

row,Compound,"hERG current change (%, negative = inhibition) at 10uM"
1,Cc1ccc(CN2CCN(CC(=O)N/N=C/c3ccccc3F)CC2)cc1,-66.4%
2,CCOCCCNC(=O)C1CCN(Cc2cccc(OCc3ccccc3)c2)CC1.O=C(O)C(=O)O,-14.1%
3,CCOC(=O)c1c(C)sc2c1N(C(=O)CN1CCOCC1)c1cc(Cl)ccc1S2,-21.5%
4,CC(C)Cn1c(=S)[nH]c2ccccc2c1=O,22%
5,COc1ccc(NC(=O)COC(=O)c2cc(Cl)ccc2O)cc1S(=O)(=O)N1CCCCC1,10.5%
6,Cc1ccc(NC(=O)C(C)Sc2nc(-c3ccccc3)cc(=O)[nH]2)cc1 (stereo not shown),20.8%
7,O=C(C1=C[C@H](C2CC2)C[C@H](OCCCCO)O1)N1CCN(Cc2ccc3c(c2)OCO3)CC1,-26.3%
8,S=c1[nH]nc(COc2ccccc2)n1/N=C/c1ccncc1,7.06%
9,O=C(CCC1CCN(Cc2ccccc2O)CC1)NC1CC1,-23.7%
10,Cc1ccc(CN2CCCN(Cc3ccccc3C)S2(=O)=O)cc1,21.1%
11,N#Cc1c(-c2ccco2)cc(C2CC2)nc1SCC(=O)c1ccccc1,17.4%
12,CCCCc1cc(=O)oc2cc(C)cc(OC(C)C(=O)NCc3cccnc3)c12 (stereo not shown),-19.7%
13,CCCCn1c(O)c(C(C)=NC(C)c2ccccc2)c(=O)[nH]c1=O (stereo not shown),-22.3%
14,CSc1sc(-c2nnc(SCC(=O)Nc3ccccc3)n2C)c2c1C=CCC2,-2.35%
15,COc1ccc(CC(=O)Nc2cc(C)on2)cc1,5.74%
16,COC(CNC(=O)C1CCCN1C(=O)OCc1ccccc1)OC (stereo not shown),5.41%
17,Cc1ccc(-c2c(C)sc3nc(CN4CCN(CC(=O)NC5CC5)CC4)[nH]c(=O)c23)cc1,-71.5%
18,CCNC(=S)N(CCc1ccc(OC)c(OC)c1)Cc1cc2cc(OC)ccc2[nH]c1=O,-56.9%
19,Cn1c(N2CCCC2)nc2c1c(=O)n(Cc1cccc(F)c1)c(=O)n2C,-19.6%
